In PMC7862700, “An all-to-all approach to the identification of sequence-specific readers for epigenetic DNA modifications on cytosine”:

How the values were obtained:
Experiment in all cases: DAPPL (digital affinity profiling via proximity ligation, sequencing); 10 mM Tris-HCl pH 7.5, 50 mM NaCl, 1 mM DTT, 4% glycerol, room temperature, 30 min; GST-TFs on glutathione beads, 16-mer random dsDNA library, 0.1% formaldehyde crosslink after washing; high values mean tight binding
FLI1 = biological target: T1, FLI1 (Homo sapiens, UniProt Q01543 1-452); details: protein: recombinant; tags: N-terminal GST; dsDNA, one strand shown
T1 sequence: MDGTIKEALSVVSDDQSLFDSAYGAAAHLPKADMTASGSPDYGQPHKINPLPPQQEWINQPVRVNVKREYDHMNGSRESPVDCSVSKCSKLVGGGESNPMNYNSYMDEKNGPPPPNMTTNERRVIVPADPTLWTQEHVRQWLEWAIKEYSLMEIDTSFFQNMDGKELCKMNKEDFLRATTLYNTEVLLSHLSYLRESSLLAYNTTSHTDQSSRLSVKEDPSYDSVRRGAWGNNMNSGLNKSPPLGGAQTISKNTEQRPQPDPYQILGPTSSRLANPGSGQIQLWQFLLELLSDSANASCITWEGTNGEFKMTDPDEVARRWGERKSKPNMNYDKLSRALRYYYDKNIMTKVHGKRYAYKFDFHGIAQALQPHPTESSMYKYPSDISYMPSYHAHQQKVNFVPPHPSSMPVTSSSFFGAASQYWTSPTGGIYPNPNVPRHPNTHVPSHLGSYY
Outline: (§1)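 Binding signal is defined as a hexamer's read frequency for one factor over its frequency for the tag-only sample. To obtain reads, GST-fused human transcription factors were expressed in yeast, captured on glutathione beads, barcoded with DNA and pooled with that sample. Pools met 200 nmole of a 16-mer random double-stranded DNA library in Tris/NaCl/DTT/glycerol buffer for 30 min at room temperature before washing, 0.1% formaldehyde crosslinking, proximity ligation (BsaI/T4 ligase, 1 h, 37 °C), PCR and Illumina NextSeq500 sequencing.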

ELK1 = biological target: T2, ELK1 (Homo sapiens, UniProt P19419 1-428); details: protein: recombinant; tags: N-terminal GST; dsDNA, one strand shown
T2 sequence: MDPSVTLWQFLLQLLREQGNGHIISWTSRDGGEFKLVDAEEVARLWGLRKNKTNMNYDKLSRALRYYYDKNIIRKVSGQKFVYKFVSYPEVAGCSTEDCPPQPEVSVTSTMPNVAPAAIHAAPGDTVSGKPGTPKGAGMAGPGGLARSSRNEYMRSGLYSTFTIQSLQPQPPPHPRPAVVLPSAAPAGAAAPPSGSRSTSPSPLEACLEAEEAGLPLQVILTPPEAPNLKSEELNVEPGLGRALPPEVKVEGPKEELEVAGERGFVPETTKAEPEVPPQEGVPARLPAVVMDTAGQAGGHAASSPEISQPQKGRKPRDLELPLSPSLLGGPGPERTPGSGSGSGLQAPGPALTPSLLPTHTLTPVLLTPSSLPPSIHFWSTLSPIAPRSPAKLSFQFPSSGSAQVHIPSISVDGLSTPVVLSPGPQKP
Outline: as §1

GABPA = biological target: T3, GABPA (Homo sapiens, UniProt Q06546 1-454); details: protein: recombinant; tags: N-terminal GST; dsDNA, one strand shown
T3 sequence: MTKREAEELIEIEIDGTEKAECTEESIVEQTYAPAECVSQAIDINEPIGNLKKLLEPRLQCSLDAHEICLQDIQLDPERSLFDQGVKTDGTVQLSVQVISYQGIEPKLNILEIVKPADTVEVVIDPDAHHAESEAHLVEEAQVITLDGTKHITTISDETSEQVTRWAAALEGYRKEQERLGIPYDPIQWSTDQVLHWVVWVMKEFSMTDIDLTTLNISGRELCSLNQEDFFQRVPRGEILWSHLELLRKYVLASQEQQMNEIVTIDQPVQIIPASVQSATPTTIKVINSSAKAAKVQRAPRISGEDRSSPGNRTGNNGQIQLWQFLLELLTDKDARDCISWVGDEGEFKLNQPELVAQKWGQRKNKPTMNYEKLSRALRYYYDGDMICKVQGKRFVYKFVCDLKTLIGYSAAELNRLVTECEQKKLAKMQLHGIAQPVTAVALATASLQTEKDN
Outline: as §1

ERG = biological target: T4, ERG (Homo sapiens, UniProt P11308 1-479); details: protein: recombinant; tags: N-terminal GST; dsDNA, one strand shown
T4 sequence: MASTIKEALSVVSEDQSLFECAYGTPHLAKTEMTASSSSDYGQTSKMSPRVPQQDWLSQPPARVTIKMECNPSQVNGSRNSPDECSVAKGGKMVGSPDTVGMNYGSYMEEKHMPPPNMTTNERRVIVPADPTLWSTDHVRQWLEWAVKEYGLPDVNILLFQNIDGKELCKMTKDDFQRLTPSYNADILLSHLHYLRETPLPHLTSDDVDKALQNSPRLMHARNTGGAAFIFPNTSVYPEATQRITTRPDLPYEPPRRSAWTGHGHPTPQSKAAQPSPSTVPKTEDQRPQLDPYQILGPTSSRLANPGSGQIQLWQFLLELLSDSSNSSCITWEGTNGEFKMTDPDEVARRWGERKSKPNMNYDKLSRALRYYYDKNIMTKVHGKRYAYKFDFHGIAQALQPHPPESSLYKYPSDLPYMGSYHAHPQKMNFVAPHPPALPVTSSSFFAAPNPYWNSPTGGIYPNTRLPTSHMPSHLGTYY
Outline: as §1

ELF1 = ELF1 (Homo sapiens, UniProt P32519 1-619); details: protein: recombinant; tags: N-terminal GST; dsDNA, one strand shown
Outline: as §1

EHF = biological target: T5, EHF (Homo sapiens, UniProt Q9NZC4 1-300); details: protein: recombinant; tags: N-terminal GST; dsDNA, one strand shown
T5 sequence: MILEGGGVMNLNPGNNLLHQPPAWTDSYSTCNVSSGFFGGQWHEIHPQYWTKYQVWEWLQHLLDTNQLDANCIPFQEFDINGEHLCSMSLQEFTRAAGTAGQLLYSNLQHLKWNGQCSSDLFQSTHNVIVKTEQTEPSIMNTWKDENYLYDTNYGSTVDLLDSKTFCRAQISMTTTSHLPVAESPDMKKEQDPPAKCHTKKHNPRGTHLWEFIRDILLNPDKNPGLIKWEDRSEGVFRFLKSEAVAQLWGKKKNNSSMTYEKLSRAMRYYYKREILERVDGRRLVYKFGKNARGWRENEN
Outline: as §1

SPI1 = SPI1 (Homo sapiens, UniProt P17947 1-270); details: protein: recombinant; tags: N-terminal GST; dsDNA, one strand shown
Outline: as §1

SPIB = SPIB (Homo sapiens, UniProt Q01892 1-262); details: protein: recombinant; tags: N-terminal GST; dsDNA, one strand shown
Outline: as §1

ELK3 = biological target: T6, ELK3 (Homo sapiens, UniProt P41970 1-407); details: protein: recombinant; tags: N-terminal GST; dsDNA, one strand shown
T6 sequence: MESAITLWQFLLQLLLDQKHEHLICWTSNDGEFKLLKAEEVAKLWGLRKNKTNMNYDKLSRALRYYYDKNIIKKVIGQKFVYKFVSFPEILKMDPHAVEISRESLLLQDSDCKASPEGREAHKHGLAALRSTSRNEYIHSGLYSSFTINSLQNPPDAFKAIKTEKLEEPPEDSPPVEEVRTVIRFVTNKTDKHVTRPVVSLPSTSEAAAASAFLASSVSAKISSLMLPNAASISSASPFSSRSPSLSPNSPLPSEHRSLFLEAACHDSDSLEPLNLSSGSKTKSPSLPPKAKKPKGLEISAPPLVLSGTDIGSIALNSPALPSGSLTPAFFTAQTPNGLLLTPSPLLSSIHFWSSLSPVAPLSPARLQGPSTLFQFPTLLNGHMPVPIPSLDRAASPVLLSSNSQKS
Outline: as §1

FEV = biological target: T7, FEV (Homo sapiens, UniProt Q99581 1-238); details: protein: recombinant; tags: N-terminal GST; dsDNA, one strand shown
T7 sequence: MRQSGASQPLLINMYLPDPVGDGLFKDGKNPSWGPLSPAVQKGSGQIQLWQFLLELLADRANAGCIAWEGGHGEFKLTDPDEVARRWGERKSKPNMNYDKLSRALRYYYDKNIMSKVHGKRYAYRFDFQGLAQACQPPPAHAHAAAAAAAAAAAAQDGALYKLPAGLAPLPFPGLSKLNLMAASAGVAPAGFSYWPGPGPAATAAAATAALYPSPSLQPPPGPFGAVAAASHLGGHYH
Outline: as §1

ETV5 = ETV5 (Homo sapiens, UniProt P41161 1-510); details: protein: recombinant; tags: N-terminal GST; dsDNA, one strand shown
Outline: as §1

HSF1 = HSF1 (Homo sapiens, UniProt Q00613 1-529); details: protein: recombinant; tags: N-terminal GST; chain copies: 3; dsDNA, one strand shown
Outline: as §1

SPIC = biological target: T8, SPIC (Homo sapiens, UniProt Q8N5J4 1-248); details: protein: recombinant; tags: N-terminal GST; dsDNA, one strand shown
T8 sequence: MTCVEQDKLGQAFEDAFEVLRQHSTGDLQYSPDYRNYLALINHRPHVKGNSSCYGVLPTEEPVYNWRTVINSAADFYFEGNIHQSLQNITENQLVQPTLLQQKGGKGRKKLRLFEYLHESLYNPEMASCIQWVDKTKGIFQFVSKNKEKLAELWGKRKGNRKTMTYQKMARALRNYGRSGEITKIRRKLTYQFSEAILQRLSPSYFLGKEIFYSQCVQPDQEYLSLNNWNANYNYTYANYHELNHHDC
Outline: as §1

ELF4 = ELF4 (Homo sapiens, UniProt Q99607 1-663); details: protein: recombinant; tags: N-terminal GST; dsDNA, one strand shown
Outline: as §1

ELK4 = biological target: T9, ELK4 (Homo sapiens, UniProt P28324-2 1-405); details: protein: recombinant; tags: N-terminal GST; dsDNA, one strand shown
T9 sequence: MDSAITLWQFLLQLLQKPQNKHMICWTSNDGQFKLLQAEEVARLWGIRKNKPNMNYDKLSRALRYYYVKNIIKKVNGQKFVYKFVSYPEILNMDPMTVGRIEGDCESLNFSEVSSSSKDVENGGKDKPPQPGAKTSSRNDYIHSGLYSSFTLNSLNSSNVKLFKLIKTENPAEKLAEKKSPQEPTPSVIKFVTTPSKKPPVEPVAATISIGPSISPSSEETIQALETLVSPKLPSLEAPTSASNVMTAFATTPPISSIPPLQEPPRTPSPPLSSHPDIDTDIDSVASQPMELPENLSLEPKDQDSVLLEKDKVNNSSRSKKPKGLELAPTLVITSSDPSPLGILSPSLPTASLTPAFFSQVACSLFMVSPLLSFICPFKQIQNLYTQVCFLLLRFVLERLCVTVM
Outline: as §1

ETV2 = biological target: T10, ETV2 (Homo sapiens, UniProt O00321 1-342); details: protein: recombinant; tags: N-terminal GST; dsDNA, one strand shown
T10 sequence: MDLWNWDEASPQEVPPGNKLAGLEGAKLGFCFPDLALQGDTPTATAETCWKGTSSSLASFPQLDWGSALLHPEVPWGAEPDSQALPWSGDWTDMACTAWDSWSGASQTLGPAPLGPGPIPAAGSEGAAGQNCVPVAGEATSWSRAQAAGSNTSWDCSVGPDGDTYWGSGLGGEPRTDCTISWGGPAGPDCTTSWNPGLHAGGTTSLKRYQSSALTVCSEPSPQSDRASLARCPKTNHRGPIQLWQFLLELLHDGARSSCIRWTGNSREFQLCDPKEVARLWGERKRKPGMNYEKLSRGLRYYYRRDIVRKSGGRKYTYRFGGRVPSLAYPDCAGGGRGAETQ
Outline: as §1

ELF3 = biological target: T11, ELF3 (Homo sapiens, UniProt P78545 1-371); details: protein: recombinant; tags: N-terminal GST; dsDNA, one strand shown
T11 sequence: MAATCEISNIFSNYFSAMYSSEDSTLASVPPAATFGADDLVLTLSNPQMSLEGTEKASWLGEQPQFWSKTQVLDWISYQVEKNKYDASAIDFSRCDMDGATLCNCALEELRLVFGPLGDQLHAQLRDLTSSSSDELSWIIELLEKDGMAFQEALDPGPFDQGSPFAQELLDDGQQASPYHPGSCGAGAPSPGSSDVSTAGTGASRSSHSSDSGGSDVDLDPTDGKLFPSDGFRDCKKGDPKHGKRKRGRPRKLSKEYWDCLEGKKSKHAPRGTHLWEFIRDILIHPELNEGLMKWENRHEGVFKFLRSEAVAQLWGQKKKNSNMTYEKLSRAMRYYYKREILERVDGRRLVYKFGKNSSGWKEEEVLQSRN
Outline: as §1

CRX = CRX (Homo sapiens, UniProt O43186 1-299); details: protein: recombinant; tags: N-terminal GST; dsDNA, one strand shown
Outline: as §1

ETV1 = ETV1 (Homo sapiens, UniProt P50549 1-477); details: protein: recombinant; tags: N-terminal GST; dsDNA, one strand shown
Outline: as §1

SPIB, sequence (Q01892 whole entry): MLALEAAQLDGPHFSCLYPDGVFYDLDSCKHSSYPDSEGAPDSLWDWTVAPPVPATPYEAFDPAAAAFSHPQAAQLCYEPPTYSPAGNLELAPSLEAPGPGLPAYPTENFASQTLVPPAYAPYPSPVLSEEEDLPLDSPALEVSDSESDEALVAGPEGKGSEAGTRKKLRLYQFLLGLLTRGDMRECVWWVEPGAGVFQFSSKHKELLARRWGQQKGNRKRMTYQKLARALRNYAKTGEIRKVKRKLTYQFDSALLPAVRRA
ELF1, sequence (P32519 whole entry): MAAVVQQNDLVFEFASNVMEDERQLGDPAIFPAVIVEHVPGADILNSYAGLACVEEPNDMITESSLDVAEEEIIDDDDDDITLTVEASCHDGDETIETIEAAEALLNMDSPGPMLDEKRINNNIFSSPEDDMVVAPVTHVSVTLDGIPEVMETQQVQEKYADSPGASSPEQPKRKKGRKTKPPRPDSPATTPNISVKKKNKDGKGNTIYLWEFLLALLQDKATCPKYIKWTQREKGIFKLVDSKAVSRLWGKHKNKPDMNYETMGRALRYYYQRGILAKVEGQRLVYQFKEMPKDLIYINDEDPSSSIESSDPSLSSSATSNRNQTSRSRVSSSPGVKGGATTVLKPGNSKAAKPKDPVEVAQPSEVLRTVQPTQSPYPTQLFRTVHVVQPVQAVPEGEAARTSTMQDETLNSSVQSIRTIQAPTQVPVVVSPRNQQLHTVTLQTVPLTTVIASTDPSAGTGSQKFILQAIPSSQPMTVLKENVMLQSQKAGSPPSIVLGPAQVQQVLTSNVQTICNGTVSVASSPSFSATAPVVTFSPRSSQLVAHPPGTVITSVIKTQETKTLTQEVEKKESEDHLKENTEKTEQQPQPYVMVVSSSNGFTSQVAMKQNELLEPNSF
CRX, sequence (O43186 whole entry): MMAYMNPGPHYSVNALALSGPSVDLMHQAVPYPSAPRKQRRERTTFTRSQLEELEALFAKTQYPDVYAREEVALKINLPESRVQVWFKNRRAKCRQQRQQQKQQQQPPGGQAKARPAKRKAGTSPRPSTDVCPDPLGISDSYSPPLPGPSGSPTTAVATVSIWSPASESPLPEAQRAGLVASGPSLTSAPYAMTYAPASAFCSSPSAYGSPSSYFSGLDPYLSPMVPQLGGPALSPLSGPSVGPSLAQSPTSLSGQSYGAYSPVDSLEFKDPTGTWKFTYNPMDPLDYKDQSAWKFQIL
ETV1, sequence (P50549 whole entry): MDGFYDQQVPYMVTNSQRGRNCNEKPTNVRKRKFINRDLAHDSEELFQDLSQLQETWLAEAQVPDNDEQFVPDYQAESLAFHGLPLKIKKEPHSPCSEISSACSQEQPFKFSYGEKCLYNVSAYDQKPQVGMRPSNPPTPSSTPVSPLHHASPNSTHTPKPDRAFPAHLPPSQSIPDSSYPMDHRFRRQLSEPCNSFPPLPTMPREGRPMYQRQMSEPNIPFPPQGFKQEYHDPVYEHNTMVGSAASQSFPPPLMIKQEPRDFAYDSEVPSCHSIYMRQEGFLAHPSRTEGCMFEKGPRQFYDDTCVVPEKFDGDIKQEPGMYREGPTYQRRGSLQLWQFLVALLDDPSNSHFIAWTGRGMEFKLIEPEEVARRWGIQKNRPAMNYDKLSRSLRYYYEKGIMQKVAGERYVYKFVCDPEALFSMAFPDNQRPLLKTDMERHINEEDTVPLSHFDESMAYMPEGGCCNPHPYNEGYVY
ETV5, sequence (P41161 whole entry): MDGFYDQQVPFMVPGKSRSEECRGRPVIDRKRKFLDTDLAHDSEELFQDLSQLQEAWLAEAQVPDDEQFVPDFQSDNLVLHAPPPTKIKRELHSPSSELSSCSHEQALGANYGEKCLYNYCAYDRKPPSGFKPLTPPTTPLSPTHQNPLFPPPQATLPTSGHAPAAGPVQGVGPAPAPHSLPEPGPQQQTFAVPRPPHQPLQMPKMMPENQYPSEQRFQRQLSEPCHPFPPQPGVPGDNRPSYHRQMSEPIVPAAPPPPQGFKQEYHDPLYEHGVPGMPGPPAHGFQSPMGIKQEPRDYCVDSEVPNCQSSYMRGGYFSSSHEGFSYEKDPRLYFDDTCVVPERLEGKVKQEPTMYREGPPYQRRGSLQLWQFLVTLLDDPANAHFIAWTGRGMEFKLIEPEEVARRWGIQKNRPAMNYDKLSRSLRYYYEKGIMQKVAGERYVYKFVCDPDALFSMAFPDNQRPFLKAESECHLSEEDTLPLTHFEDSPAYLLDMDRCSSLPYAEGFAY
ELF4, sequence (Q99607 whole entry): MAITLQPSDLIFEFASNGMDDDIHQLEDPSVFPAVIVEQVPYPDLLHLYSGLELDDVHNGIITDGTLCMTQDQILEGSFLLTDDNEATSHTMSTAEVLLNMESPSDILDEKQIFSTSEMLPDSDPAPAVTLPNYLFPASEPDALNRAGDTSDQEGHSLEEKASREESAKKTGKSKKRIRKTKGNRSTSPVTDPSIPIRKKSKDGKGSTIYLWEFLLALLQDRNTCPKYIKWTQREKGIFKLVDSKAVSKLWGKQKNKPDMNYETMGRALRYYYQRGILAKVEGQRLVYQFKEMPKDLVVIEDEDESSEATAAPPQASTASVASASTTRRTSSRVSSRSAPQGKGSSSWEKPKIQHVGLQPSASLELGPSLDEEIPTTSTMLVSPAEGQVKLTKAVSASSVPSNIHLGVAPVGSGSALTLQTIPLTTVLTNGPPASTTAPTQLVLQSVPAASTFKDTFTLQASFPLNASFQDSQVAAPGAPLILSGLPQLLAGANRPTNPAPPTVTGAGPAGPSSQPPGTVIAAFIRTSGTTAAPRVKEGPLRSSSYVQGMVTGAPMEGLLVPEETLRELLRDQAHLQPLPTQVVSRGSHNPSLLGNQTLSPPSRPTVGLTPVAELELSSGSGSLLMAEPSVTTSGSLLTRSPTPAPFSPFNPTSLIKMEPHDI
HSF1, sequence (Q00613 whole entry): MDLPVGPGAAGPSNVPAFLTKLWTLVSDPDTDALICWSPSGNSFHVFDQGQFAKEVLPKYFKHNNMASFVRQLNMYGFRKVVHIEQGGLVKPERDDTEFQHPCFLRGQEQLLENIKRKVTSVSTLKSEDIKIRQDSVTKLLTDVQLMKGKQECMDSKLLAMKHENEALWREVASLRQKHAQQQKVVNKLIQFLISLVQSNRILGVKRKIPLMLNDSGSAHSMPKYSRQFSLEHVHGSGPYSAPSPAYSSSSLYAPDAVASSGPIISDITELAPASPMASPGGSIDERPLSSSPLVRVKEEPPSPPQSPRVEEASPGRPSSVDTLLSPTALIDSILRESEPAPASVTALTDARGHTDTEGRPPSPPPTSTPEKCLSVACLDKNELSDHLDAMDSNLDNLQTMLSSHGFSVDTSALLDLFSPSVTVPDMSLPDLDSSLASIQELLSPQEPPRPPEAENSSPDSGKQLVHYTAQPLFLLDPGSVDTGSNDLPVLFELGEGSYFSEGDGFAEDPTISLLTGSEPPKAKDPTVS

TAACTG
binding signal (FLI1): 1.12 fold enrichment (6-mer frequency, TF over GST control) | binding signal (ELK1): 1.19 fold enrichment (6-mer frequency, TF over GST control) | binding signal (GABPA): 1.24 fold enrichment (6-mer frequency, TF over GST control) | binding signal (ERG): 1.25 fold enrichment (6-mer frequency, TF over GST control) | binding signal (ELF1): 1.27 fold enrichment (6-mer frequency, TF over GST control) | binding signal (EHF): 1.15 fold enrichment (6-mer frequency, TF over GST control) | binding signal (SPI1): 1.21 fold enrichment (6-mer frequency, TF over GST control) | binding signal (SPIB): 1.33 fold enrichment (6-mer frequency, TF over GST control) | binding signal (ELK3): 1.26 fold enrichment (6-mer frequency, TF over GST control) | binding signal (FEV): 1.28 fold enrichment (6-mer frequency, TF over GST control) | binding signal (ETV5): 1.22 fold enrichment (6-mer frequency, TF over GST control) | binding signal (HSF1): 1.25 fold enrichment (6-mer frequency, TF over GST control) | binding signal (SPIC): 1.42 fold enrichment (6-mer frequency, TF over GST control) | binding signal (ELF4): 1.19 fold enrichment (6-mer frequency, TF over GST control) | binding signal (ELK4): 1.23 fold enrichment (6-mer frequency, TF over GST control) | binding signal (ETV2): 1.31 fold enrichment (6-mer frequency, TF over GST control) | binding signal (ELF3): 1.47 fold enrichment (6-mer frequency, TF over GST control) | binding signal (CRX): 1.5 fold enrichment (6-mer frequency, TF over GST control) | binding signal (ETV1): 1.09 fold enrichment (6-mer frequency, TF over GST control)
